# Assay results published in PubChem BioAssay (NCI).
# This is part of a sample that, as a whole, favours compounds with a hit. Of some 79,000 tested, about 15% had one in any assay. A number with no mark means an inactive call. The source made the active and inactive calls. No stated cut-off is given here; in the data, active means growth inhibition above about 70%; inactive means the rest.
# Experiments:
# [1] = NCI Yeast Anticancer Drug Screen. Data for the rad50 strain (AID 155);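 further: 0% = growth of vehicle-only cultures of the same strain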; settings: S. cerevisiae rad50 strain growth inhibition, active compounds read high
# Outline: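 A DNA repair-deficient yeast mutant serves as the test organism; compound-induced growth inhibition is calculated against vehicle-treated cells.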
# [2] = NCI Yeast Anticancer Drug Screen. Data for the mec2-1 strain (AID 157); settings: S. cerevisiae mec2-1 strain, active compounds read high
# Outline: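 Yeast mec2-1 mutant treated with compound. Readout: growth inhibition vs vehicle controls.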
# [3] = NCI Yeast Anticancer Drug Screen. Data for the sgs1 mgt1 strain (AID 161);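 further: 0% = growth of cultures given vehicle only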; settings: S. cerevisiae sgs1 mgt1 strain, active compounds read high
# Outline: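 Test agents were incubated with a DNA-repair-mutant yeast strain. Growth was then read and compared against vehicle-treated controls.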
# [4] = NCI Yeast Anticancer Drug Screen. Data for the cln2 rad14 strain (AID 165);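 further: 0% = growth equal to vehicle treated cultures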; settings: S. cerevisiae cln2 rad14 strain, active compounds read high
# Outline: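 cln2 rad14 yeast strain; compound exposure; growth inhibition read vs vehicle controls.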
# [5] = NCI Yeast Anticancer Drug Screen. Data for the bub3 strain (AID 167); settings: S. cerevisiae bub3 mutant strain, active compounds read high
# Outline: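 Inhibition values come from growth of compound-treated mutant yeast normalised to vehicle-treated controls.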
# [6] = NCI Yeast Anticancer Drug Screen. Data for the mlh1 rad18 strain (AID 175); settings: S. cerevisiae mlh1 rad18 strain growth inhibition, active compounds read high
# Outline: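 Yeast w/ defined DNA-repair lesions; compound exposure; growth vs vehicle controls → % inhibition.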
# [7] = at 5.0 µM (retest, dose inferred, filed as 0.5)
# [8] = at 50.0 µM (retest, dose inferred, filed as 5.0)
Structure (SMILES),"growth inhibition [1, 7]","growth inhibition [1, 8]",growth inhibition ([1]; at 50.0 µM),"growth inhibition [2, 7]","growth inhibition [2, 8]",growth inhibition ([2]; at 50.0 µM),"growth inhibition [3, 7]","growth inhibition [3, 8]",growth inhibition ([3]; at 50.0 µM),"growth inhibition [4, 7]","growth inhibition [4, 8]",growth inhibition ([4]; at 50.0 µM),"growth inhibition [5, 7]","growth inhibition [5, 8]",growth inhibition ([5]; at 50.0 µM),"growth inhibition [6, 7]","growth inhibition [6, 8]",growth inhibition ([6]; at 50.0 µM)
O=C1C(=O)c2cc(Cl)ccc2-c2ccc(Cl)cc21,20%,90% (active),91% (active),30%,95% (active),93.9% (active),33%,95% (active),94% (active),-4%,94% (active),88.5% (active),56%,94% (active),86.6% (active),30%,95% (active),93.5% (active)
COc1ccc(CNc2nc3cc(C(F)(F)F)ccc3nc2C)cc1OC,-9%,22%,87.8% (active),-34%,39%,91.3% (active),6%,38%,91.4% (active),11%,74% (active),92.7% (active),-30%,18%,89.7% (active),-19%,18%,89.2% (active)
COc1cccc(/C=C2\CCC(CN(C)C)C2=O)c1 (stereo not given),27%,95% (active),93.5% (active),21%,99% (active),93.8% (active),39%,99% (active),93.3% (active),28%,98% (active),91.6% (active),48%,99% (active),92.5% (active),35%,99% (active),91.7% (active)
CC(=O)N1C(c2[nH]c3ccccc3c2Cc2ccccc2)CCN1c1ccccc1 (stereo not given),-27%,94% (active),84.9% (active),-14%,98% (active),87% (active),-20%,94% (active),88.3% (active),-12%,96% (active),85.7% (active),-18%,96% (active),87.5% (active),-27%,95% (active),83.8% (active)
CCCCCN(CCCCC)C(C)C(=O)c1ccc2cc(Br)c3ccccc3c2c1 (stereo not given),17%,61%,93.9% (active),9%,46%,90.4% (active),13%,71% (active),90.7% (active),-2%,42%,88.7% (active),14%,66%,87.1% (active),7%,63%,95.5% (active)
Cc1ccc(S(=O)(=O)NNC(C[N+](=O)[O-])c2ccccc2)cc1 (stereo not given),69%,99% (active),96.9% (active),5%,100% (active),44.4%,23%,99% (active),96.2% (active),8%,74% (active),70.7% (active),17%,99% (active),92.7% (active),36%,99% (active),96% (active)
COC(=O)NNc1c([N+](=O)[O-])cnn(-c2ccccc2)c1=O,18%,56%,14.9%,-5%,10%,0.55%,-1%,-14%,14%,9%,32%,30%,11%,26%,0.9%,-11%,-12%,-8.15%
N=c1n(CC(=O)NC23CC4CC(CC(C4)C2)C3)c2ccccc2n1Cc1ccc(Cl)cc1,33%,33%,92.5% (active),13%,13%,93.3% (active),14%,14%,93.4% (active),-2%,-2%,92.4% (active),-2%,-2%,91.4% (active),13%,13%,90.3% (active)
CC(C)c1ccc2c(c1)CC[C@H]1[C@](C)(C(=O)O)CCC[C@]21C,-1%,96% (active),91.6% (active),2%,96% (active),93% (active),10%,96% (active),91.8% (active),-11%,96% (active),91.3% (active),-2%,95% (active),90.8% (active),9%,95% (active),91.1% (active)
CCOC(=O)c1c(C)[nH]c(C(=O)C(N)C(=O)OCC)c1C (stereo not given),8%,-3%,98% (active),6%,-6%,99.5% (active),7%,-1%,98.8% (active),3%,-1%,99.5% (active),-3%,-5%,99.4% (active),4%,-6%,99% (active)
Cc1cc([N+](=O)[O-])cc(C)[n+]1[O-],13%,67%,82.5% (active),0%,12%,50.1%,17%,80% (active),91.2% (active),3%,53%,44.8%,0%,-14%,6.55%,20%,60%,84.2% (active)
CCCc1nc2c(nc1C)C(=O)C=CC2=O,-101%,96% (active),96.5% (active),-37%,99% (active),97.5% (active),-46%,95% (active),81.6% (active),-44%,97% (active),86.5% (active),-53%,96% (active),97.1% (active),-80%,96% (active),98.3% (active)
Cc1c2ccncc2cc2c1sc1ccncc12,97% (active),97% (active),91.2% (active),95% (active),97% (active),93% (active),94% (active),99% (active),91.2% (active),87% (active),98% (active),90.5% (active),96% (active),98% (active),89.5% (active),96% (active),97% (active),89.3% (active)
CCCCCCCCCCCOc1cccc(N2C(N)=NC(N)=NC2(C)C)c1,99% (active),91% (active),98.8% (active),99% (active),96% (active),99.5% (active),99% (active),96% (active),98.6% (active),98% (active),90% (active),58.5%,98% (active),96% (active),99.1% (active),99% (active),95% (active),98.7% (active)
O=C(Nc1ccccc1)O/N=C1/CCCC/C1=C\c1ccccc1,26%,77% (active),88.4% (active),41%,85% (active),90.1% (active),57%,86% (active),88.3% (active),65%,85% (active),84.4% (active),54%,87% (active),81.6% (active),35%,88% (active),84.1% (active)
COc1ccccc1NC(=O)Oc1ccc(C(C)(CCC(=O)O)c2ccc(OC(=O)Nc3ccccc3OC)cc2)cc1,-2%,13%,-9.65%,8%,25%,-1.8%,-31%,-7%,11.7%,2%,-20%,39.8%,0%,15%,8.05%,-26%,-45%,-24.6%
Cc1cc2c(cc1C)C(=O)OC2=O,1%,14%,72% (active),-1%,-1%,45.5%,2%,1%,36.3%,1%,-1%,31.6%,-3%,5%,83.5% (active),-2%,5%,41.5%
CC(C)(C)CC(=O)O,8%,9%,5.05%,5%,3%,18.1%,-5%,2%,29.1%,-2%,-4%,27.1%,2%,13%,26.9%,7%,8%,-2.2%
c1ccc2c(CCc3ccncc3)cccc2c1,4%,74% (active),95.4% (active),2%,60%,95.5% (active),1%,60%,96% (active),3%,53%,88.5% (active),10%,81% (active),94.1% (active),0%,71% (active),92.5% (active)
CSC1=Nc2ccccc2SC(c2ccccc2)C1c1ccccc1 (stereo not given),4%,14%,20.1%,0%,15%,29.3%,6%,17%,67%,-3%,-9%,84.7% (active),5%,7%,53.3%,3%,8%,63.9%
